Experimental findings from PubChem BioAssay (NCATS) are described below.

SMILES strings stand for the structures. A number with no mark means an inactive call. Records with an inconclusive call do not appear. Calls of active or inactive are those of the source. Unless noted, the call rests on the fitted dose curve; in most records, active means well fitted curve in either direction with a large enough effect (not every such curve was filed as active); inconclusive means small, poorly fitted or top-dose-only effect, or another doubt; inactive means flat fitted curve, though single readings scatter.

Assay [1] addresses Lysosomal acid glucosylceramidase (Homo sapiens) (UniProt P04062). Description: Glucocerebrosidase-p2 (AID 348; in the data active means potency below about 10 µM; further: potency means the concentration at half of the fitted maximal effect). The settings on record: purified GBA, blue fluorogenic substrate, 40 min. In outline: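 Compounds titrated from 0.6 nM upwards against 0.2 nM enzyme in pH 5.9 citric acid/KH2PO4, taurocholate, tween-20; blue fluorogenic substrate 80 uM, 40 min room temperature, stopped and read Ex 365/Em 440 for AC50.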

Assay [2] can be described thus: AP1 Signaling Pathway (AID 357). Further: on the % scale 0 is the no-effect control and ±100 the full control effect. The settings on record: ME-180 AP-1-bla reporter, EGF-induced, beta-lactamase ratio, 5 h; at 7.69 µM (top of the series) unless noted. Summed up: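 ME-180 cells with beta-lactamase reporter under AP-1 response element, stimulated with EC50 EGF; compounds tested in titration series, 5 h at 37 °C. CCF4 substrate added 2.5 h at room temperature; 460/530 nm emission ratio gave %activity and AC50.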

Assay [3] is described as follows: NFAT Signaling Pathway (AID 444).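 Further: carbachol stimulus at about its EC50 of 1 µM final; on the % scale 0 is the no-effect control and ±100 the full control effect.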 The settings on record: Jurkat NFAT-bla M1, carbachol, beta-lactamase ratio, 5 h; at 7.69 µM (top of the series) unless noted. Summed up:
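Read-out: CCF4 FRET ratio (460 nm/530 nm) after 1 h RT dye loading, used for %activity and AC50 from titration series. Cells: Jurkat NFAT-β-lactamase/M1 line, treated with compound plus 1 uM carbachol for 5 h, 37 °C.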

A short description of assay [4]: Stat Signaling Pathway (AID 446).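 Further: ME-180 cervical cancer cells given 40 pM IL-6 alongside compound; SIE-controlled beta-lactamase reporter measured as 460/530 nm FRET emission ratio; on the % scale 0 is the no-effect control and ±100 the full control effect.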 The settings on record: ME-180 SIE beta-lactamase reporter, IL-6 stimulated, 5 h; at 7.69 µM (top of the series) unless noted. In outline: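 Reporter line: ME-180 cervical carcinoma, SIE-beta-lactamase. Treatment: compound with 40 pM IL-6, 5 hrs, 37 C, in low-serum OPTI-MEM with 10 mM HEPES pH 7.3. Detection: 460/530 nm fluorescence.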

Assay [5] has as its target Glucocorticoid receptor (Homo sapiens) (UniProt P04150). Put plainly: GR-GFP Redistribution (AID 450;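 active means compounds whose dose series gives a full or clear partial fitted curve of increased nuclear translocation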; further: potency means the concentration at half of the fitted maximal effect). The note with it: U2OS GR-GFP nuclear translocation, laser cytometry, 2 h.
For assay [6] the target is unchanged. Description: GR-EFC Redistribution (AID 451; calls by dose curve; further: potency means the concentration at half of the fitted maximal effect). The note with it: CHO-K1 GR-EFC translocation, beta-gal luminescence, 2 h. In outline:
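Translocation of GR-ED fusion to nuclear EA restores b-gal, read by luminescence after 1 h room-temperature detection. Engineered CHO-K1 biosensor cells, 1,000/well, exposed 2 h at 37 C to titrations up to 46 uM final.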

The target of assay [7] is 3',5'-cyclic-AMP phosphodiesterase 4B (Homo sapiens) (UniProt Q07343). Description: qHTS Assay for Inhibitors of PDE-IV (AID 607; active means well fitted activation curve with a large enough effect in the main read-out, with a control signal flat, not every such curve was filed as active; further: % of control where 0% means no effect). The settings on record: HEK293 ACTOne CNG channel cells, membrane potential fluorescence; series mostly up to 22.9 µM. In outline:
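Cell-based read-out of cAMP via a modified cyclic nucleotide-gated channel and membrane potential dye (535/590 nm) in HEK293 cells expressing PDE4 endogenously. Compounds tested up to 22.9 uM final; 100 uM RO 20-1724 reference.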
On the technique in general: Quantitative high-throughput screening tests each substance at several concentrations.

Assay [8] can be described thus: Primary qHTS for small molecule stabilizers of the endoplasmic reticulum resident proteome: Secreted ER Calcium Modulated Protein (SERCaMP) assay (AID 1508630; active means well fitted curve in the direction sought with a large enough effect; an effect the other way counts as inactive or inconclusive; further: on the % scale 0 is the no-effect control and ±100 the full control effect). The note with it: SH-SY5Y GLuc-SERCaMP (Gaussia luciferase released on ER calcium loss) secretion, thapsigargin, luminescence; series mostly up to 38.4 µM. In outline:
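GLuc-SERCaMP-expressing SH-SY5Y cells, pretreated 16 h with compound, are challenged with thapsigargin to empty ER calcium stores; after 4 h, coelenterazine is added directly to the medium and luminescence is imaged.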

Assay [9] deals with Mitogen-activated protein kinase 10 (Mus musculus) (UniProt Q61831). Description: JNK3 AlphaScreen Assay (AID 530). The settings on record: JNK3 lysate, c-Jun phosphorylation; series mostly up to 57.1 µM. Summed up:
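Room-temperature AlphaScreen kinase assay; pre-activated HepG2 lysate as JNK3 source, biotin-GST-cJun(1-79) substrate, 10 uM ATP, compound 15 min preincubation.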
Background: Alpha assays give light when donor and acceptor beads are brought close together.

Assay [10] concerns the target Cytochrome P450 3A4 (Homo sapiens) (UniProt P08684). Description: qHTS Assay for Activators of Cytochrome P450 3A4 (AID 885; active means well fitted curve in the direction sought with a large enough effect; an effect the other way counts as inactive or inconclusive; further: nearly all actives have a fitted effect of over 65% in size). The note with it: recombinant CYP3A4, Luciferin-PPXE luminescence, 60 min; series mostly up to 57.1 µM. Summed up:
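Signal was normalized against complete inhibition by 57 uM ketoconazole. The reaction used 20nM CYP3A4 with 25uM Luciferin-PPXE, 10-min compound preincubation and a 60-min NADPH-supported step at RT.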

The target of assay [11] is Cytochrome P450 2D6 (Homo sapiens) (UniProt P10635). Put plainly: qHTS Assay for Inhibitors and Substrates of Cytochrome P450 2D6 (AID 891; active means well fitted curve in the direction sought with a large enough effect; an effect the other way counts as inactive or inconclusive; further: potency means the concentration at half of the fitted maximal effect; nearly all actives have a fitted effect of over 60% in size). The note with it: recombinant CYP2D6, luciferin-ME EGE luminescence; series mostly up to 57.1 µM. Summed up:
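Human CYP2D6 (5 nM) with 30 uM Luciferin-ME EGE (at Km) in 100 mM KPO4, compound preincubated 10 min, then NADPH regeneration system for 60 min at room temperature. Luciferin read by luminescence; normalized to 1.43 uM quinidine.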

Assay [12] in a line: Confirmation and Secondary Assay for Modulators of Hemoglobin Beta Chain Splicing at IVS2 654 locus (AID 910; active means well fitted curve in the direction sought with a large enough effect; an effect the other way counts as inactive or inconclusive;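 further: HeLa cells stably carrying EGFP split by mutant beta-globin IVS2-654 intron; per-well total GFP intensity by laser scanning cytometry after 2-day treatment; % of control where 0% means no effect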). The note with it: HeLa EGFP-654 splicing reporter, GFP fluorescence, 48 h; series mostly up to 38.3 µM. Summed up: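 Readout: per-well total peak green fluorescence (488 nm ex, 500–520 nm em) from objects 5–250 µm, reflecting correct splicing of an EGFP-654 reporter. Compounds were applied for 2 days at 37 °C to overnight-plated HeLa EGFP-654 cells; controls were DMSO and 500 nM IVS2-654 PNA.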

The nature of assay [13]: qHTS Assay for Identification of Small Molecule Agonists for Hypoxia Response Element Signaling Pathway (AID 914; active means well fitted activation curve with a large enough effect in the signal ratio, with a control signal flat, not every such curve was filed as active; the % refers to the signal ratio; further: % of control where 0% means no effect). The note with it: ME-180 (cervical carcinoma) HRE-bla reporter, beta-lactamase ratio, CoCl2, 17 h; activation: stronger effect = higher value. Summed up:
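AC50 values come from titration-series %Activity, taken as the 460/530nm ratio of CCF4 fluorescence (excitation 405nm). CellSensor HRE-bla ME-180 cells were treated 17 hours at 37 C with compound plus an EC50 level of CoCl2.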

Assay [14] is described as follows: Confirmation and Secondary Assay for Modulators of Hemoglobin Beta Chain Splicing at IVS2 705 locus (AID 930; active means well fitted curve in the direction sought with a large enough effect; an effect the other way counts as inactive or inconclusive;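 further: HeLa cells stably expressing the EGFP-705 splicing reporter; % of control where 0% means no effect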). The note with it: HeLa EGFP-705 splicing reporter, GFP fluorescence, 48 h; series mostly up to 38.3 µM. In outline:
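Restored EGFP fluorescence after 2-day compound exposure reports splicing correction in IVS2-705 EGFP reporter HeLa cells; positive control was 500 nM splice-blocking PNA oligo. Signal measured as well total peak GFP intensity (488 nm excitation).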

Assay [15] concerns the target Ubiquitin carboxyl-terminal hydrolase 1 (Homo sapiens) (UniProt O94782). Put plainly: Inhibitors of USP1/UAF1: Pilot qHTS (AID 504865; active means well fitted curve in the direction sought with a large enough effect; an effect the other way counts as inactive or inconclusive;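 further: rhodamine fluorescence freed from ubiquitin-rhodamine substrate followed over time; top concentration of the series differs between compounds; on the % scale 0 is the no-effect control and ±100 the full control effect; nearly all actives have a fitted effect of over 35% in size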). The settings on record: purified USP1/UAF1, Ub-rhodamine cleavage fluorescence; series mostly up to 54.9 µM. Summed up: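 USP1/UAF1 complex (1nM) preincubated with compound 15 min at room temperature, then Ub-Rho substrate (150nM final) added. Fluorescence read kinetically at 480/540 nm, 6 reads every 60 seconds. Buffer: 50mM HEPES pH 7.8, 0.5mM EDTA, 0.1 mg/ml BSA, 1mM TCEP, 0.01% Tween-20.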

In assay [16] the target is Cytochrome P450 3A4 (Homo sapiens) (UniProt P08684). Put plainly: qHTS Assay for Inhibitors and Substrates of Cytochrome P450 3A4 (AID 884; active means well fitted curve in the direction sought with a large enough effect; an effect the other way counts as inactive or inconclusive; further: on the % scale 0 is the no-effect control and ±100 the full control effect; nearly all actives have a fitted effect of over 50% in size). The note with it: recombinant CYP3A4, Luciferin-PPXE luminescence; series mostly up to 57.1 µM. In outline:
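20 nM human CYP3A4 with 25 uM Luciferin-PPXE (at KM) in 200 mM KPO4, preincubated 10 min with compound; NADPH regeneration started a 60 min RT reaction. Luciferin detected by luminescence, normalized to 57 uM ketoconazole as full inhibition.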

Lysosomal acid glucosylceramidase (Homo sapiens), sequence (P04062 whole entry, looked up): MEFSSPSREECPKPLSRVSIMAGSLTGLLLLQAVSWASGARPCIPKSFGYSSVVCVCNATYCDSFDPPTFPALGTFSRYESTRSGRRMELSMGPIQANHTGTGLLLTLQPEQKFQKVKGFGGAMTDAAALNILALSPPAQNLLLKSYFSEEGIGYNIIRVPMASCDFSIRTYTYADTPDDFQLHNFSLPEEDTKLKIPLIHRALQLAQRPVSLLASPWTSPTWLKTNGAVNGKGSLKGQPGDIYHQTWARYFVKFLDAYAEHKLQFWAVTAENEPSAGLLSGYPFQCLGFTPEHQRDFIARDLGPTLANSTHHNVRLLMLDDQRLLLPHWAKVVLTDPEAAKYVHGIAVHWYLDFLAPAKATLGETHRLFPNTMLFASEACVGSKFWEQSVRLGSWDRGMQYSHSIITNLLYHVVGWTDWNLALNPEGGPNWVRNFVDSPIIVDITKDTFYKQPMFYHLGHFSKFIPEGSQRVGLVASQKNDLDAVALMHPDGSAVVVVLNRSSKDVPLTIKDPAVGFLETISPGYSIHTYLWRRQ
Glucocorticoid receptor (Homo sapiens), sequence (P04150 whole entry, looked up): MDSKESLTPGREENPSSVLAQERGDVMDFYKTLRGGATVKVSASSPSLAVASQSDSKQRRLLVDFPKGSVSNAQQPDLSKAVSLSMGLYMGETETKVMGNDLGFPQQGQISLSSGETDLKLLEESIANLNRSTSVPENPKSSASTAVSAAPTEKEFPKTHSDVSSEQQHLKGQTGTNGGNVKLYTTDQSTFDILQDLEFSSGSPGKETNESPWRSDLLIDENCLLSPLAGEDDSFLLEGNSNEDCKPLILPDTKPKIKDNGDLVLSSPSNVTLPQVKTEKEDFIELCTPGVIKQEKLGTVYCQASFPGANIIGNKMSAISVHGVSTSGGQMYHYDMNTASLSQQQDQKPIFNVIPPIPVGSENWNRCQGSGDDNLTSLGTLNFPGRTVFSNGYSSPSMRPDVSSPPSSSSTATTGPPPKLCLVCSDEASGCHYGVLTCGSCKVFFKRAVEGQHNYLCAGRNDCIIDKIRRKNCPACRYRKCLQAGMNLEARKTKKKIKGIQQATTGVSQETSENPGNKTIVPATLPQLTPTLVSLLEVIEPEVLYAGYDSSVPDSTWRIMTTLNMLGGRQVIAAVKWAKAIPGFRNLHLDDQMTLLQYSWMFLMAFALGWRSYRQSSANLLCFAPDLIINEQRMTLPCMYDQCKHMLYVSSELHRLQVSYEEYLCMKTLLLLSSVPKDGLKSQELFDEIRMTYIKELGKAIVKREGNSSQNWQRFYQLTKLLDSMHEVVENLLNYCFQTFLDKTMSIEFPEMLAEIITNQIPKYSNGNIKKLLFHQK
3',5'-cyclic-AMP phosphodiesterase 4B (Homo sapiens), sequence (Q07343 whole entry, looked up): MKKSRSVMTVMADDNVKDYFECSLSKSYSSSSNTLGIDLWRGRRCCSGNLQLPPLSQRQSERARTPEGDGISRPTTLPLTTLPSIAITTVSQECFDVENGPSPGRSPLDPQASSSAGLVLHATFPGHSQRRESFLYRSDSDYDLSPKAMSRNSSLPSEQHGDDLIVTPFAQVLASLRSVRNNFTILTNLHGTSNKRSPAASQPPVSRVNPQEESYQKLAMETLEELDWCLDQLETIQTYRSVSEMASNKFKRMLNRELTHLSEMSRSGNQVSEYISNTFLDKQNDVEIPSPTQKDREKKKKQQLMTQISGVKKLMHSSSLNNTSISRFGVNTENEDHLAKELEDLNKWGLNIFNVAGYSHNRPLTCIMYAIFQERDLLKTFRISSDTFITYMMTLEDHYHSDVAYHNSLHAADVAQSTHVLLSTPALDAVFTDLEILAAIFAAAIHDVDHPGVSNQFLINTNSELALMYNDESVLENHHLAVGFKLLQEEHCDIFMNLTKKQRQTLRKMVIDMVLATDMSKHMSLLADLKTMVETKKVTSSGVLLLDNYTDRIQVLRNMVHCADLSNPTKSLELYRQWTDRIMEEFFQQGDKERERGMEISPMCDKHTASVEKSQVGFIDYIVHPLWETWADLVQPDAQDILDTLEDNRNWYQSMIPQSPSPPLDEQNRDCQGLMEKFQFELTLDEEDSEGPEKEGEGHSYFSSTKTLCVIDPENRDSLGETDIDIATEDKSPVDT
Cytochrome P450 3A4 (Homo sapiens), sequence (P08684 whole entry, looked up): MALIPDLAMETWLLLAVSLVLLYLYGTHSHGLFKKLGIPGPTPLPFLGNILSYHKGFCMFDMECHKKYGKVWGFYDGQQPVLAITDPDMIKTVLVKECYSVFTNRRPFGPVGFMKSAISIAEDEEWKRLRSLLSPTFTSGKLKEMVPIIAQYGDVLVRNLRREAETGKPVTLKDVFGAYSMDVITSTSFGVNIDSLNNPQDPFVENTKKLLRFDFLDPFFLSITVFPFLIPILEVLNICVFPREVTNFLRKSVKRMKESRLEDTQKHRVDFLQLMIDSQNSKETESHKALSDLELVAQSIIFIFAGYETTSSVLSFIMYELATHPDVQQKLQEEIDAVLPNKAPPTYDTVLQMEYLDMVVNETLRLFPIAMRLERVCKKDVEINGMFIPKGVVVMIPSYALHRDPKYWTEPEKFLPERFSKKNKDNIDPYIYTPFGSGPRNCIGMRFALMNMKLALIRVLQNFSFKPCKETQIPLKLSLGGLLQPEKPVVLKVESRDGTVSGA
Ubiquitin carboxyl-terminal hydrolase 1 (Homo sapiens), sequence (O94782 whole entry, looked up): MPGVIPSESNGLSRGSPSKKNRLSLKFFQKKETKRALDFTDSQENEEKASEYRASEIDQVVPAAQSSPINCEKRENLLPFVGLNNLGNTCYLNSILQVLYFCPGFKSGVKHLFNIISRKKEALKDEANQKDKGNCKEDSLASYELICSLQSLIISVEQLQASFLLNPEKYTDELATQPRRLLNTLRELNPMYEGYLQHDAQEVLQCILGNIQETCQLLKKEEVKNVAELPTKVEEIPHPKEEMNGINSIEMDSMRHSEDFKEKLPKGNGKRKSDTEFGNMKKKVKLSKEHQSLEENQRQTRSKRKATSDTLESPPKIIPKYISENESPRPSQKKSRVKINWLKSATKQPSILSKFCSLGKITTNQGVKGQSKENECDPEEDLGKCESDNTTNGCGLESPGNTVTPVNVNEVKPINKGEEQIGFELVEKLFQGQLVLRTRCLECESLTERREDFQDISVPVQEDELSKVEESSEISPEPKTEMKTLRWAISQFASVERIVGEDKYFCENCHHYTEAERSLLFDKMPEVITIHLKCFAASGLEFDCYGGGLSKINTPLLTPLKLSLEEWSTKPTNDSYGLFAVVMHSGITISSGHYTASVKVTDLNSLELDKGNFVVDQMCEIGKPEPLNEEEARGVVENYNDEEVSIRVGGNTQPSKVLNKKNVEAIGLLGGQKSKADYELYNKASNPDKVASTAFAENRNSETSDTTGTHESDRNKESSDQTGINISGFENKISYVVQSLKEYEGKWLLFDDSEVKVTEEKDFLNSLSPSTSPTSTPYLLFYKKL
Cytochrome P450 2D6 (Homo sapiens), sequence (P10635 whole entry, looked up): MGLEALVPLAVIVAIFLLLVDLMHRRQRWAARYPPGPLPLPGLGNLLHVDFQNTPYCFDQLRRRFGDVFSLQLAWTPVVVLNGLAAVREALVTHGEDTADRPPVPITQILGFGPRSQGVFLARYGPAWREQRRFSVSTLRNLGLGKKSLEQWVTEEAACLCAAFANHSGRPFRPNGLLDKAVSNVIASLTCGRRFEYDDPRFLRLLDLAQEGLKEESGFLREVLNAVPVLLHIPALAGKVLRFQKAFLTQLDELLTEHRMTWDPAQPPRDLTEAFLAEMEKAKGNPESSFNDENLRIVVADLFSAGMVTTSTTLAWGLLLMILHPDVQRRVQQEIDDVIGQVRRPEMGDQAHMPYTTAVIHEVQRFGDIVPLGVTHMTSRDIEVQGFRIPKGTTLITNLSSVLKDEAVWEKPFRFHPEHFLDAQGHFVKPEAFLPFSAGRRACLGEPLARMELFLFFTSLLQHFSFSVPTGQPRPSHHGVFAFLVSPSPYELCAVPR

On to `COc1cccc(Cn2c(=O)c(-c3cccc(Cl)c3)nc3cncnc32)c1`, for which the Potency in [1] is above 11.4 µM; in assay [5], above 9.22 µM; in assay [6], above 46 µM. In addition, the results for the activity change, negative = inhibition in assay [2] and in [3] were -20.4% and -10.8%, respectively. Also, in [4], the activity, negative = inhibition was -8.57%. Further, the Potency entry in assay [7] is “inactive”. Further, the result in assay [8] was inactive.
As for `COC(=O)N1CCC[C@@]2(CCN(Cc3nccs3)C2)C1`, the Potency in [1] is above 11.4 µM; in [6], above 46 µM. Moreover, the activity change, negative = inhibition in assay [2] is 1.72%; in [3], 14.9%. For the same compound, the activity, negative = inhibition in [4] was -4.13%. Besides, the Potency result in assay [9] and in assay [7] was “inactive” throughout. In [8], the outcome was inactive.
Take `O=c1c(-c2cccc(Cl)c2)nc2cncnc2n1Cc1ccc(F)cc1`: the Potency in assay [1] was above 11.4 µM; in assay [5] it was above 9.22 µM; in [6] it was above 46 µM. The activity change, negative = inhibition in assay [2] was -7.68%; in assay [3], -0.975%. Moreover, the activity, negative = inhibition in assay [4] was -5.55%. For the same compound, the Potency result in assay [9] and in [10] was “inactive” in each case. For the same compound, the result in assay [8] was inactive.
Take `CN(C)Cc1ccccc1-c1cc(N(C)C)ncn1`: the Potency in assay [1] is above 11.4 µM; in assay [5], above 46 µM; in assay [11], 1.26 µM (active). Also, the activity change, negative = inhibition in assay [2] was -1.87%; in [3], -11.7%. Also, the activity, negative = inhibition in assay [4] was 7.42%. Moreover, the Potency entry in assay [9], in [7], in assay [12] and in assay [15] was “inactive” in each case. In addition, the activation in assay [13] is 5.79%. Moreover, the outcome in assay [14] and in assay [8] was inactive.
`COc1ccc(NC(=O)N2CC3(CCN(C(=O)c4cccc(F)c4)CC3)C2)cc1`: the Potency was above 11.4 µM in assay [1] and above 46 µM in [6]. For the same compound, the figures for the activity change, negative = inhibition in assay [2] and in [3] were -7.57% and -1.23%, respectively. For the same compound, the activity, negative = inhibition in assay [4] is 0.388%. The Potency result in assay [9] and in assay [7] was “inactive” in each case. For the same compound, the result in assay [8] was inactive.
Turning to `COCC(=O)N1CCC2(CC1)CCN(c1ccc(-c3ccccc3)cc1)CC2`, the results for the Potency in [1] and in [6] were above 11.4 µM and above 46 µM, respectively. Also, the values for the activity change, negative = inhibition in assay [2] and in assay [3] were -8.62% and 2.65%, respectively. In addition, the activity, negative = inhibition in assay [4] is -21.1%. The Potency result in assay [9], in [7] and in assay [16] was “inactive” each time. In assay [8], the result was inactive.
With `COc1ccc(C(=O)N2CCC3(CCN(C(=O)Nc4ccccc4)CC3)CC2)cc1`, the Potency in [1] is above 11.4 µM; in [6], above 46 µM. Moreover, the activity change, negative = inhibition in assay [2] is 0.785%; in assay [3], 6.48%. Moreover, in assay [4], the activity, negative = inhibition is -6.61%. In addition, the Potency result in [9] and in assay [7] was “inactive” throughout. Further, the outcome in assay [8] was inactive.
For the compound `O=C(c1csnn1)N1CCC[C@@]2(CCN(Cc3ccccc3)C2)C1`, the values for the Potency in assay [1] and in assay [6] were above 11.4 µM and above 46 µM, respectively. Moreover, the figures for the activity change, negative = inhibition in assay [2] and in [3] were -14.5% and 1.87%, respectively. In addition, the activity, negative = inhibition in assay [4] is -1.23%. The Potency result in [9] and in assay [7] was “inactive” each time. For the same compound, the outcome in assay [8] was inactive.
